Where “and” joins values, the source holds several entries; their conditions need not be identical. Identical values can stand only once. Inconclusive results are not listed. Calls of active or inactive are those of the source.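 The calls were made as follows, unless noted: active = normalized viability below 100% at a tested concentration; inactive = the rest.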
Columns and labels:
[1] = viability loss in pontine glioma line – cell-based, SU-DIPG-XVII, MIPE5.0, CellTiter-Glo, qHTS, dose response (AID 1347060; cut-off not given, nearly all actives have AC50 up to about 26 µM;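 as to AC50: cells exposed to compound for 48 hours before viability readout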); details: CellTiter-Glo ATP luminescence
[2] = viability loss in pontine glioma line – cell-based, SU-DIPG-XIII, MIPE4.0, CellTiter-Glo, qHTS, dose response (AID 1347061; cut-off not given, nearly all actives have AC50 up to about 37 µM;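 also: cells exposed to compound for 48 hours before readout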); details: CellTiter-Glo ATP luminescence
[3] = viability loss in pontine glioma line – cell-based, SU-DIPG-XIII, MIPE5.0, CellTiter-Glo, qHTS, dose response (AID 1347064; cut-off not given, nearly all actives have AC50 up to about 23 µM;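 as to AC50: cells exposed to compound for 48 hours before the viability read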); details: CellTiter-Glo ATP luminescence
[4] = viability loss in pontine glioma line – cell-based, SU-DIPG-XXV, MIPE5.0, CellTiter-Glo, qHTS, dose response (AID 1347065; cut-off not given, nearly all actives have AC50 up to about 26 µM;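 also: cells exposed to compound for 48 hours before ATP readout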); details: CellTiter-Glo ATP luminescence
[5] = growth inhibition of DIPG cells – cell-based, MIPE4.0 library, CellTiter-Glo luminescence, qHTS (AID 1347066; cut-off not given, nearly all actives have AC50 up to about 30 µM;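 also: cells exposed to compound for 48 hours before readout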); details: SU-DIPG-VI viability, CellTiter-Glo ATP luminescence
[6] = JHH-DIPG-1 glioma cell viability, MIPE5.0 library, CellTiter-Glo luminescence, qHTS (AID 1347067; cut-off not given, nearly all actives have AC50 up to about 26 µM;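 also: cells exposed to compound for 48 hours before readout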); details: JHH-DIPG-1 glioma viability, CellTiter-Glo ATP luminescence
[7] = growth inhibition of DIPG cells – cell-based, MIPE5.0 library, qHTS (AID 1347068; cut-off not given, nearly all actives have IC50 up to about 30 µM;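 as to IC50: cells exposed to compound for 48 hours before viability readout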); details: SU-DIPG-XXV viability
[8] = viability loss with induced miR-34 in A549 – imaging, A549 dox-inducible miR-34, nuclei and caspase counts, primary screen (AID 1347080;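 active = compounds whose cell count with miR-34 switched on is under 0.7 times the count with it off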); details: A549 miR-34 inducible, Hoechst nuclei count, 48 h
[9] = MELAS cybrid and Rieske KO viability enhancers – cell-based, MELAS cybrids, Rieske KO mouse fibroblasts, CellTiter-Glo, primary screen (AID 1508586;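 active = mean z-score across replicates of 1.96 or higher in either the MELAS or the Rieske mutant cell line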;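 also: z relative to plate mean and SD of compound and empty wells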); details: low glucose
[10] = viability loss in pontine glioma line – cell-based, SU-DIPG-IV, MIPE4.0, CellTiter-Glo, qHTS, dose response (AID 1347063; cut-off not given, nearly all actives have AC50 up to about 30 µM;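 also: compound exposure lasted 48 hours before the viability readout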); details: CellTiter-Glo ATP luminescence
[11] = compounds altering HSF1 focus formation in cells – imaging, Selleck Cancer Library (AID 1347162; in the data active = plate-normalised HSF1 focus index below about 0.46); details: human cells, HSF1 nuclear foci imaging, at 10 µM; SSMD: measured here: HSF1 foci SSMD mean; cell count: measured here: cell number; plate-normalised HSF1 focus index: stronger effect = lower value
[12] = drug combination growth inhibition, ovarian cancer – cell-based, oncology-focused library, rucaparib conditional, profiling panel (AID 1508598); details: patient-derived ovarian cancer cells, CellTiter-Glo viability, 144 h, stronger effect = lower value
[13] = P. berghei load reduction in hepatocytes – cell-based, HepG2, luciferase luminescence, HepG2 viability, primary screen (AID 624349; in the data active = parasite load remaining mostly below about 12%, no sharp cut-off; inactive = mostly above about 10%;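 also: 100% = mean of DMSO negative control wells on the same plate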); details: P. berghei liver stage in HepG2, luciferase luminescence, concentration not given here; parasite load remaining: stronger effect = lower value; viability: measured here: HepG2 viability without parasites
[14] = stronger effect = lower value, cell number ratio, induced over uninduced
[15] = measured here: relative caspase fold change +Dox/-Dox
[16] = measured here: total cells with miR-34 induction, stronger effect = lower value
[17] = measured here: total cells without miR-34 induction
[18] = MELAS cybrid survival, CellTiter-Glo 48 h, stronger effect = higher value
[19] = Rieske KO mouse fibroblast survival, CellTiter-Glo 72 h
[20] = at 0.000305 µM, OCI-C5x cells, with rucaparib 10 µM, 100% = cells with rucaparib alone
[21] = at 0.000305 µM, OCI-C5x cells, without rucaparib
[22] = at 0.000305 µM, OCI-P5x cells, with rucaparib 20 µM, 100% = cells with rucaparib alone
[23] = at 0.000305 µM, OCI-P5x cells, without rucaparib
[24] = at 0.00122 µM, OCI-C5x cells, with rucaparib 10 µM, 100% = cells with rucaparib alone
[25] = at 0.00122 µM, OCI-C5x cells, without rucaparib
[26] = at 0.00122 µM, OCI-P5x cells, with rucaparib 20 µM, 100% = cells with rucaparib alone
[27] = at 0.00122 µM, OCI-P5x cells, without rucaparib
[28] = at 0.00488 µM, OCI-C5x cells, with rucaparib 10 µM, 100% = cells with rucaparib alone
[29] = at 0.00488 µM, OCI-C5x cells, without rucaparib
[30] = at 0.00488 µM, OCI-P5x cells, with rucaparib 20 µM, 100% = cells with rucaparib alone
[31] = at 0.00488 µM, OCI-P5x cells, without rucaparib
[32] = at 0.0195 µM, OCI-C5x cells, with rucaparib 10 µM, 100% = cells with rucaparib alone
[33] = at 0.0195 µM, OCI-C5x cells, without rucaparib
[34] = at 0.0195 µM, OCI-P5x cells, with rucaparib 20 µM, 100% = cells with rucaparib alone
[35] = at 0.0195 µM, OCI-P5x cells, without rucaparib
[36] = at 0.0781 µM, OCI-C5x cells, with rucaparib 10 µM, 100% = cells with rucaparib alone
[37] = at 0.0781 µM, OCI-C5x cells, without rucaparib
[38] = at 0.0781 µM, OCI-P5x cells, with rucaparib 20 µM, 100% = cells with rucaparib alone
[39] = at 0.0781 µM, OCI-P5x cells, without rucaparib
[40] = at 0.313 µM, OCI-C5x cells, with rucaparib 10 µM, 100% = cells with rucaparib alone
[41] = at 0.313 µM, OCI-C5x cells, without rucaparib
[42] = at 0.313 µM, OCI-P5x cells, with rucaparib 20 µM, 100% = cells with rucaparib alone
[43] = at 0.313 µM, OCI-P5x cells, without rucaparib
[44] = at 1.25 µM, OCI-C5x cells, with rucaparib 10 µM, 100% = cells with rucaparib alone
[45] = at 1.25 µM, OCI-C5x cells, without rucaparib
[46] = at 1.25 µM, OCI-P5x cells, with rucaparib 20 µM, 100% = cells with rucaparib alone
[47] = at 1.25 µM, OCI-P5x cells, without rucaparib
[48] = at 5 µM, OCI-C5x cells, with rucaparib 10 µM, 100% = cells with rucaparib alone
[49] = at 5 µM, OCI-C5x cells, without rucaparib
[50] = at 5 µM, OCI-P5x cells, with rucaparib 20 µM, 100% = cells with rucaparib alone
[51] = at 5 µM, OCI-P5x cells, without rucaparib

CC#CCn1c(N2CCC[C@@H](N)C2)nc2c1c(=O)n(Cc1nc(C)c3ccccc3n1)c(=O)n2C
inactive: outcome [1] | outcome [2] | outcome [3] | outcome [4] | outcome [5] | outcome [6] | outcome [7]

N#CC1(c2ccc(NC(=O)c3cccnc3NCc3ccncc3)cc2)CCCC1
1.08: fold change [8, 15]
6630: cell count [8, 16]
0.694: z-score [9, 19]
inactive: outcome [1] | outcome [2] | outcome [3] | outcome [4] | outcome [5] | outcome [6] | outcome [7] | fold change [8, 14] 0.862 | z-score [9, 18] -0.704
7700: cell count [8, 17]

Nc1nc(=O)n([C@H]2C[C@H](O)[C@@H](CO)O2)cc1F
inactive: outcome [1] | outcome [2] | outcome [10] | outcome [4] | outcome [5] | outcome [6] | outcome [7]

CS(=O)(=O)N1CCN(Cc2cc3nc(-c4cccc5[nH]ncc45)nc(N4CCOCC4)c3s2)CC1
1570: cell count [8, 17]
-1.97: SSMD [11]
0.859: fold change [8, 15]
active: AC50 [1] 1180 nM | AC50 [2] 5260 nM | AC50 [10] 166 nM | AC50 [3] 1320 nM | AC50 [4] 661 nM | IC50 [7] 4170 nM | z-score [9, 18] 3.74 | viability [12, 22] 98.9% | viability [12, 23] 94.9% | viability [12, 26] 98.2% | viability [12, 27] 92.1% | viability [12, 30] 94.4% | viability [12, 31] 93.2% | viability [12, 34] 96.3% | viability [12, 35] 87.5% | viability [12, 38] 92.7% | viability [12, 39] 88.1% | viability [12, 42] 72.6% | viability [12, 43] 78.2% | viability [12, 46] 82.3% | viability [12, 47] 82.1% | viability [12, 50] 54.2% | viability [12, 51] 70.8%
inactive: fold change [8, 14] 0.864 | plate-normalised HSF1 focus index [11] 0.899 | viability [12, 20] 111% | viability [12, 21] 127% | viability [12, 24] 121% | viability [12, 25] 119% | viability [12, 28] 109% | viability [12, 29] 120% | viability [12, 32] 111% | viability [12, 33] 118% | viability [12, 36] 114% | viability [12, 37] 108% | viability [12, 40] 105% | viability [12, 41] 107% | viability [12, 44] 125% | viability [12, 45] 123% | viability [12, 48] 114% | viability [12, 49] 120%
1360: cell count [8, 16]
6530: cell count [11]
1: z-score [9, 19]

CC1=C(C(=O)Nc2cc3cn[nH]c3cc2F)C(c2ccc(C(F)(F)F)cc2)CC(=O)N1 (stereo not given)
5040: cell count [8, 17]
0.78: fold change [8, 15]
5210: cell count [8, 16]
0.0194: z-score [9, 19]
inactive: outcome [1] | outcome [2] | outcome [10] | outcome [3] | outcome [6] | outcome [7] | fold change [8, 14] 1.03 | z-score [9, 18] -0.364

CN[C@@H](C)C(=O)N[C@H]1CN(C(=O)CC(C)C)CC[C@H]2CC[C@@H](C(=O)NC(c3ccccc3)c3ccccc3)N2C1=O
7260: cell count [11]
inactive: outcome [1] | outcome [2] | outcome [4] | outcome [5] | outcome [6] | outcome [7] | plate-normalised HSF1 focus index [11] 1.1
2.71: SSMD [11]

O=S(=O)(O)CCSSCCS(=O)(=O)O
9460 and 8440: cell count [8, 17]
0.692 and 0.976: fold change [8, 15]
0.587: z-score [9, 19]
inactive: outcome [1] | outcome [2] | outcome [3] | outcome [4] | outcome [5] | outcome [6] | outcome [7] | fold change [8, 14] 0.942 and 0.926 | z-score [9, 18] -0.449 | viability [12, 21] 108% | viability [12, 22] 105% | viability [12, 23] 108% | viability [12, 24] 106% | viability [12, 25] 106% | viability [12, 26] 105% | viability [12, 27] 103% | viability [12, 28] 102% | viability [12, 29] 103% | viability [12, 30] 101% | viability [12, 31] 100% | viability [12, 32] 100% | viability [12, 33] 107% | viability [12, 34] 105% | viability [12, 35] 104% | viability [12, 36] 100% | viability [12, 37] 104% | viability [12, 40] 100% | viability [12, 41] 105% | viability [12, 42] 101% | viability [12, 44] 127% | viability [12, 45] 101% | viability [12, 48] 116% | viability [12, 49] 101%
active: viability [12, 20] 98.2% | viability [12, 38] 98.4% | viability [12, 39] 98.9% | viability [12, 43] 97.9% | viability [12, 46] 94.1% | viability [12, 47] 89.9% | viability [12, 50] 90.1% | viability [12, 51] 88.4%
8910 and 7810: cell count [8, 16]

CC(C)(C)c1nc2c3cc[nH]c(=O)c3c3cc(F)ccc3c2[nH]1
inactive: parasite load remaining [13] 88% | outcome [2]
active: AC50 [1] 16600 nM | AC50 [4] 1480 nM
127%: viability [13]
